Source: the antibiotic and cytotoxicity screens of Wong et al. (2023)
In all, about 39,000 compounds went through this assay and about 3,300 (8.5%) were called active. Many of the other results were omitted from the sample, so actives are more common in it than they were.

tested on: HepG2; assay: cytotoxicity call (relative viability < 0.9); conditions: 10 µM

| Structure (SMILES) | cytotoxicity call |
| --- | --- |
| C[C@H]1CCCCO[C@@H](CN(C)S(=O)(=O)c2ccc(Cl)cc2)[C@@H](C)CN([C@@H](C)CO)C(=O)c2cc(NS(=O)(=O)c3ccccc3)ccc2O1 | inactive |
| COc1ccc(CN(C)C[C@H]2OCCCC[C@H](C)Oc3ccc(NC(=O)C4CCCCC4)cc3C(=O)N([C@@H](C)CO)C[C@H]2C)cc1 | inactive |
| C[C@@H]1CN([C@H](C)CO)C(=O)Cc2cc(NC(=O)NC3CCCCC3)ccc2O[C@H]1CN(C)Cc1ccc(C(=O)Nc2ccccc2N)cc1 | inactive |
| Cc1noc(C)c1NC(=O)Nc1ccc2c(c1)C(=O)N([C@H](C)CO)C[C@H](C)[C@@H](CN(C)Cc1ccc(Cl)c(Cl)c1)OCCCC[C@@H](C)O2 | inactive |
| C[C@H](CO)N1C[C@H](C)[C@@H](CN(C)Cc2ccc(C(=O)Nc3ccccc3N)cc2)Oc2ccc(NC(=O)Cc3ccccc3)cc2C1=O | inactive |
| C[C@@](N)(C(=O)O)c1ccc(-c2nn[nH]n2)cc1 | inactive |
| C[C@@H]1CCCCO[C@@H](CN(C)CC2CCCCC2)[C@@H](C)CN([C@@H](C)CO)C(=O)c2cc(NC(=O)Cc3ccccc3)ccc2O1 | inactive |
| CNC(=O)C[C@H]1CC[C@@H]2[C@H](COC[C@@H](O)CN2C(=O)c2ccc3c(c2)OCO3)O1 | active |
| CS(=O)(=O)N1CCS(=O)(=O)[C@H]2CCN(CC3CC3)CC[C@@H]21 | inactive |
| C[C@H]1CN([C@@H](C)CO)C(=O)Cc2cc(NC(=O)CCN3CCOCC3)ccc2O[C@H]1CN(C)S(=O)(=O)c1cn(C)cn1 | inactive |
| COc1ccc(CN(C)C[C@@H]2OCCCC[C@@H](C)Oc3ccc(NS(=O)(=O)c4ccc(OC)cc4)cc3C(=O)N([C@H](C)CO)C[C@@H]2C)cc1 | inactive |
| C[C@@H]1CN([C@@H](C)CO)C(=O)c2cc(NC(=O)NC3CCCCC3)ccc2O[C@@H](C)CCCCO[C@H]1CN(C)Cc1ccc(Cl)c(Cl)c1 | active |
| C[C@H]1CN([C@@H](C)CO)C(=O)Cc2cc(NC(=O)c3ccncc3)ccc2O[C@H]1CN(C)Cc1ccc(-c2ccccc2)cc1 | active |
| COc1ccc(S(=O)(=O)Nc2ccc3c(c2)C(=O)N([C@@H](C)CO)C[C@@H](C)[C@@H](CN(C)S(=O)(=O)c2ccccc2)O3)cc1 | inactive |
| CC(C)NC(=O)Nc1ccc2c(c1)CC(=O)N([C@H](C)CO)C[C@@H](C)[C@@H](CN(C)Cc1ccc3c(c1)OCO3)O2 | inactive |
| COc1ccc(S(=O)(=O)N(C)C[C@H]2Oc3c(NC(=O)Nc4c(C)noc4C)cccc3C(=O)N([C@H](C)CO)C[C@@H]2C)cc1 | inactive |
| CC(C)CC#Cc1ccc2c(c1)O[C@@H](CN(C)S(=O)(=O)c1cccc(F)c1)[C@H](C)CN([C@H](C)CO)S2(=O)=O | inactive |
| O=C(O)CCN=C1NC(=O)CS1 | active |
| COc1cccc(-c2ccc3c(c2)O[C@@H](CN(C)C(=O)C2CC2)[C@@H](C)CN([C@@H](C)CO)S3(=O)=O)c1 | inactive |
| C[C@H]1CN([C@@H](C)CO)C(=O)c2cccc(NC(=O)Nc3ccc(C(F)(F)F)cc3)c2O[C@@H]1CN(C)C(=O)Nc1ccccc1 | active |
| CCCCCCC#C[Si](O[C@H](c1ccccc1)c1cn(Cc2cccc(Cl)c2)nn1)(C(C)C)C(C)C | inactive |
| Cc1noc(C)c1NC(=O)N(C)C[C@@H]1Oc2ncc(C#CCN(C)C)cc2C(=O)N([C@@H](C)CO)C[C@H]1C | inactive |
| C[C@H](CO)N1C[C@H](C)[C@@H](CN(C)S(=O)(=O)c2cn(C)cn2)Oc2ccc(NS(=O)(=O)c3cn(C)cn3)cc2C1=O | inactive |
| C[C@@H]1CCCCO[C@@H](CN(C)Cc2ccc3c(c2)OCO3)[C@@H](C)CN([C@@H](C)CO)C(=O)c2cc(NC(=O)NC3CCCCC3)ccc2O1 | inactive |
| CC(C)NC(=O)Nc1cccc2c1O[C@H](CN(C)S(=O)(=O)c1ccc(Cl)cc1)[C@@H](C)CN([C@@H](C)CO)C2=O | inactive |
| C[C@@H]1CCCCO[C@@H](CN(C)S(=O)(=O)c2cn(C)cn2)[C@H](C)CN([C@H](C)CO)C(=O)c2cc(NS(C)(=O)=O)ccc2O1 | inactive |
| C[C@H](CO)N1C[C@H](C)[C@@H](CN(C)Cc2ccc3c(c2)OCO3)Oc2ccc(NC(=O)Nc3ccc(C(F)(F)F)cc3)cc2C1=O | active |

| Structure (SMILES) | cytotoxicity call |
| --- | --- |
| Cc1noc(C)c1S(=O)(=O)Nc1ccc2c(c1)CC(=O)N([C@H](C)CO)C[C@@H](C)[C@H](CN(C)S(=O)(=O)c1ccc(Cl)cc1)O2 | inactive |
| COc1ccccc1C(=O)Nc1ccc2c(c1)C(=O)N(C)[C@@H]1CC[C@@H](CC(=O)NCc3ccc(Cl)c(Cl)c3)O[C@H]1CO2 | inactive |
| Cc1ccc(S(=O)(=O)N(C)C[C@@H]2Oc3ncc(C#CCC(C)C)cc3C(=O)N([C@H](C)CO)C[C@@H]2C)cc1 | inactive |
| CCc1nc2ccc(C(=O)Nc3ccc4c(c3)OCC(=O)N4)cn2c1N(CC)Cc1cccc(Br)c1 | inactive |
| C[C@@H]1CN([C@@H](C)CO)C(=O)c2cc(NS(=O)(=O)c3ccc(F)cc3)ccc2O[C@@H](C)CCCCO[C@@H]1CN(C)C(=O)Nc1cccc2ccccc12 | inactive |
| CCCNC(=O)N1C[C@]2(CCN(CC2)S(=O)(=O)c2ccc(cc2)OC)c2c(n(c3cc(ccc23)OC)C)[C@@H]1CO | active |
| N=C(NO)NCC[C@H](N)C(=O)O | inactive |
| [O-][NH2+]N(CCO)CCO | inactive |
| COc1cccc(C#Cc2ccc3c(c2)O[C@@H](CN(C)C(=O)CN2CCOCC2)[C@H](C)CN([C@H](C)CO)S3(=O)=O)c1 | inactive |
| C[C@@H]1CN([C@H](C)CO)C(=O)c2c(c3ccccc3n2C)-c2ccccc2CO[C@@H]1CN(C)S(=O)(=O)c1ccc(C(F)(F)F)cc1 | inactive |
| COc1ccc(C#Cc2ccc3c(c2)[C@]2(C(=O)N3)[C@H](c3ccccc3OCCO)N3[C@H](c4ccccc4)[C@H](c4ccccc4)OC(=O)[C@H]3[C@@H]2C(=O)O)cc1 | inactive |
| O=C1C[C@@H](c2ccc(O[C@@H]3O[C@H](CO)[C@@H](O)[C@H](O)[C@H]3O)cc2)Oc2cc(O)ccc21 | inactive |
| N=C(NO)C(=O)Nc1ccccc1 | inactive |
| C[C@H](CO)N1C[C@H](C)[C@@H](CN(C)CC2CCCCC2)Oc2ccc(NC(=O)Nc3ccc(F)cc3)cc2CC1=O | inactive |
| CCOc1ccc(CO[C@@H]2O[C@H](CO)[C@@H](O)[C@H](O)[C@H]2NC(C)=O)cc1OC | active |
| CCC[C@@]1(CCc2ccccc2)CC(=O)[C@@H]([C@H](CC)c2cccc(NS(=O)(=O)c3ccc(C(F)(F)F)cn3)c2)C(=O)O1 | inactive |
| C[C@H]1CN([C@@H](C)CO)C(=O)c2cccc(NC(=O)Nc3ccc(F)cc3)c2O[C@@H]1CN(C)Cc1ccc(C(F)(F)F)cc1 | inactive |
| C[C@H]1CN([C@@H](C)CO)C(=O)Cc2cc(NC(=O)Nc3ccc(C(F)(F)F)cc3)ccc2O[C@H]1CN(C)Cc1ccc(C(=O)Nc2ccccc2N)cc1 | active |
| COc1ccc(S(=O)(=O)Nc2ccc3c(c2)C(=O)N([C@H](C)CO)C[C@H](C)[C@H](CN(C)Cc2ccc(Oc4ccccc4)cc2)O3)cc1 | inactive |
| C=C1[C@@H]2[C@H]3OC(=O)[C@@H](C)[C@@H]3[C@@H](O[C@@H]3O[C@H](CO)[C@@H](O)[C@H](O)[C@H]3O)CC(=C)[C@@H]2C[C@@H]1O | inactive |
| COc1ccccc1CNC(=O)C[C@H]1C[C@@H]2c3cc(NC(=O)NC4CCCC4)ccc3O[C@@H]2[C@H](CO)O1 | inactive |
| COc1cccc(-c2cccc(-c3nc(C(=O)NCC(F)(F)F)cc4c3[C@@H](CCO)N([S@](=O)C(C)(C)C)C4)c2)c1 | inactive |
| C[C@H]1CN([C@@H](C)CO)C(=O)Cc2cc(NC(=O)c3ccncc3)ccc2O[C@@H]1CN(C)Cc1ccc(-c2ccccc2)cc1 | inactive |
| COc1ccccc1C#Cc1ccc2c(c1)O[C@@H](CN(C)C(C)=O)[C@@H](C)CN([C@@H](C)CO)S2(=O)=O | inactive |
| C[C@@H]1CCCCO[C@@H](CN(C)Cc2ccc(Cl)c(Cl)c2)[C@@H](C)CN([C@@H](C)CO)C(=O)c2cc(NC(=O)Nc3cccc4ccccc34)ccc2O1 | active |
| COc1ccccc1S(=O)(=O)N[C@@H]1C=C[C@@H](CC(=O)N2CCN(C)CC2)O[C@@H]1CO | inactive |
| C[C@@H]1CN([C@H](C)CO)C(=O)c2cc(NC(=O)Nc3ccc4c(c3)OCO4)ccc2O[C@@H](C)CCCCO[C@@H]1CN(C)S(=O)(=O)c1ccc(F)cc1 | inactive |
